# Whole data set: some 4,500 sequences, median “median log2 fold change of GCK-ALFA target abundance (FLAG IP / Myc IP barcode read proportion)” near 0.078, cut for the lowest 2% near -0.6. Only a selection was taken, and the lowest values are over-represented in it overall.
# B1: GBRAP_35_5533 (protein)
# chain: NSDEEIAEMLLNTMEALVDALPDVSPEQQLALARHLIRLAEDFLELKTKSAELIKRLIEVLERAIELIKKSSLPPEQQEELIRELEELRERAKELLKEVE
# B2: GBRAP_128_3242 (protein)
# chain: SQEELLEEAKKLIEEIVKADVETAKKLTEKLIELLKKLNDEAREEVAEYLEKELEKLSAEKLEAVADTLRENRPKLDPYTAALVAGVEIDALELALEKEE
# B3: GBRAP_128_3244 (protein)
# chain: SQEELLEEAKKLVDEIVEADVEEAKELTKKLIELMKKLNKESREEVADYLIEKLKELSAEKLEAVADTLRENRPKLDDYTAALVAGVEIEALELALEQEE
# B4: GBRAP_184_5275 (protein)
# chain: KVIHVDIVAETGEEAIKEVKKAAEKAKKEGAKLKINILLENSSVEETIKLFELLKKLKEEGIIEDAVVGIENEKTEEEIDTLLKAADEAGVKLVLAISDE
# B5: GBRAP_80_6828 (protein)
# chain: AEKELEAVIKELAEVDPEIAKLVEEAIEIAKELGVPLEVLLRFAKAILELAKVDKEKALELVKELLEELKKAKEEGNRDEAIALLYDAESEALLAVEELE
# B6: GBRAP_52_6260 (protein)
# chain: MRERLRALVEEILELVKAGRLEEARALATELAETFNEEELEIFIEEAAELARRSSKEEVEDLIRMAELVAEALEEAGRPEELVSLFEARVYGAIYETEKR
# B7: GBRAP_160_4430 (protein)
# chain: AEKLEKAKKEIDALFAEALEMMKGQTAEQRIVVLRVTEGEVKLELEELGLLTDEVDAVIDATFAAIIAHVAAHPDITDAELAALLDAAAATIKAELDKAA
# B8: GBRAP_83_6937 (protein)
# chain: KEKITVVANDDNIEKSFEIAEDLHKEEGYEVDIDVIITKESIEKLLKEVEKLFKKGVNADLHISLLGVTEEEAEELKKKLEEMAKKYGVNANITVEAIEL
# Molecular target: GABARAP, O95166
# Sequence (O95166 whole entry, the tested form may be a part): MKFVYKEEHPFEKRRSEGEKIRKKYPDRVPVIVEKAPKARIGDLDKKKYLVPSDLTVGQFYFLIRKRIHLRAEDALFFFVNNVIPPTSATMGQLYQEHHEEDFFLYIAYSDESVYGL
# Assay: median log2 fold change of GCK-ALFA target abundance (FLAG IP / Myc IP barcode read proportion) (log2 ratio); each designed protein is fused to an ALFA-tag nanobody in HEK293 cells to bring the named protein to FLAG-tagged glucokinase (GCK); Myc marks an untargeted standard; higher = target protein stabilised (more abundant)
# Conditions: target protein: 3xFLAG-MCP-GCK-ALFA reporter; HEK293 landing pad (RPLP)
# Outline: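 HEK293 landing-pad cells received a recombined binder library fused to the ALFA nanobody and were induced with 2 μg mL^−1 doxycycline, then transfected with a plasmid encoding a FLAG-tagged target and a Myc-tagged standard. Lysates were collected after 48 h for anti-FLAG and anti-Myc immunoprecipitation, and the circular RNA barcodes were reverse transcribed, amplified and sequenced. Target abundance for each binder is the median log2 ratio of FLAG to Myc barcode read proportions. Barcodes had to reach a proportion of at least 10^−7 in both replicates, each binder needed at least 3 barcodes per replicate, a pseudocount of 10^−6 was applied, and the two replicates were pooled.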
row,Binder,median log2 fold change
1,B1,-0.115
2,B2,-0.0414
3,B3,-0.658
4,B4,-0.234
5,B5,0.0224
6,B6,-0.0461
7,B7,0.0561
8,B8,0.224

# — the supplement of paper PMC12632987
